Most compounds without a hit are left out; they make up all but 7.4% or so of the library.
FLuc counter = counter-screen for miR-21 project: firefly luciferase inhibitors or activators; actives 6.9% (n = 360,000); AID 588342; purified FLuc, Km substrates, luminescence inhibition; Potency, µM (series often up to 57.5 µM), inactives show at the highest dose activity change, negative = inhibition, usual class: inhibitors;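 also: plate controls were vehicle for no effect and reference inhibitor for full effect; nearly all actives have a fitted effect of over 55% in size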
Target sequence (P08659 whole entry, looked up): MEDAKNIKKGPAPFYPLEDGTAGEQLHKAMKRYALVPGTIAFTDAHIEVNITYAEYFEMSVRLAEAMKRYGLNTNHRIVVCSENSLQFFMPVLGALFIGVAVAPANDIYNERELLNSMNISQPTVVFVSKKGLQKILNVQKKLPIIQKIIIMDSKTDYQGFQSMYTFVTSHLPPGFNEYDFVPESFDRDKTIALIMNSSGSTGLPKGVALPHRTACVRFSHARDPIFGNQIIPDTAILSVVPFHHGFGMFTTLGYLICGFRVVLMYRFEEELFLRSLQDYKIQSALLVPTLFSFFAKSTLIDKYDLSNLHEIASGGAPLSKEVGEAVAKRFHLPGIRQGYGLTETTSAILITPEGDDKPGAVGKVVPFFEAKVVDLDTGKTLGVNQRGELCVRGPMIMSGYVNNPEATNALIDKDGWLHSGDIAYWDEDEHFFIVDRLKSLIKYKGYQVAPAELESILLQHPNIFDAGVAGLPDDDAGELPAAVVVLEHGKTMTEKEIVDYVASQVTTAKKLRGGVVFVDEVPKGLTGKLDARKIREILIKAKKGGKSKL
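Purified P. pyralis luciferase (10nM final) with 10uM D-luciferin and 10uM ATP (Km levels) in 50mM Tris acetate pH 7.5, 10mM Mg acetate, 0.01% Tween-20, 0.05% BSA; qHTS 6-point titration, ~60 µM downward; luminescence read.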
NPC1 prom act = activators of NPC1 promoter. Huh7 NPC1 promoter luciferase reporter, 24 h. AID 485313. actives 2.4% (n = 320,000). Potency, µM (series often up to 9.22 µM), for the others: top-dose activation, hits mostly activators; also: % of control where 0% means no effect; nearly all actives have a fitted effect of over 60% in size
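Cells: Huh7 expressing luciferase under the NPC1 promoter, 1500/well. Seeded 2 h, compound added, incubated 24 h at 37 °C. Luciferase reagent, 10 min ambient, then luminescence.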
SMN2 splice enh = enhancers of SMN2 splice variant expression; HEK293 SMN2-luciferase splicing reporter, luminescence, 30-36 h; Potency, µM (highest dose often 46.1 µM), inactives show at the highest dose activity change, positive = activation, most hits filed as activators; actives 2.8% (n = 210,000); also: % of control where 0% means no effect; nearly all actives have a fitted effect of over 55% in size
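qHTS luciferase splicing reporter: luminescence rises when SMN2 exon 7 is included in transfected HEK293 cells. Compound exposure lasted 30-36 h at 37C, with 4.5 mM final sodium butyrate as control, followed by a ONE-Glo read.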
KinaseGlo FLuc = blocks Kinase-Glo luciferase, a counter-screen artifact. Kinase-Glo luciferase, ATP luminescence, 8 min. AID 1379. Q27757. actives 0.28% (n = 200,000). Potency, µM (titrated, usually from 38.3 µM), for inactives: top-dose activity change, negative = inhibition, most hits filed as inhibitors; also: % is scaled to controls: 0 for no effect and ±100 for the full control effect; nearly all actives have a fitted effect of over 60% in size
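Luminescence was the read-out, taken after 8-minute incubation at ambient temperature. Luciferase turned over luciferin with 10 uM ATP in imidazole pH 7.2 buffer containing KCl, MgCl2, Tween 20 and BSA.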
Rab9 prom act = activates the Rab9 promoter; Huh7 Rab9 promoter-luciferase reporter, luminescence, 24 h; Potency, µM (highest dose often 9.22 µM), inactives show at the highest dose activation, negative = inhibition, most hits filed as activators; actives 2.8% (n = 320,000); AID 485297; also: % of control where 0% means no effect; nearly all actives have a fitted effect of over 60% in size
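Quantitative HTS format; Huh7 Rab9-luciferase reporter cells (1500/well) receive compound 2 h post-plating, incubate 24 h at 37 °C, then get luciferase reagent for 10 min before luminescence reading.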
ELG1 genotoxic = genotoxicity induction in ELG1-luciferase HEK293T cells | Potency, µM (highest dose often 46 µM), without a hit: at the top dose activity change, positive = activation, usual class: activators | actives 1.3% (n = 330,000) | AID 504466 | HEK293T ELG1-luciferase reporter, luminescence, 16 h; also: % of control where 0% means no effect; nearly all actives have a fitted effect of over 60% in size
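16 hr compound incubation (37 °C, 5% CO2) of HEK293T cells carrying luciferase-tagged ELG1; luciferase then measured by ONE-Glo luminescence after 30 min at RT.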
An asterisk follows results filed as active; ? = inconclusive; . = no result shown; [ ] = another dose, or the depositor's remark. Calls follow the shape of the dose curve; as a rule, active = well fitted curve in the direction sought with a large enough effect; inconclusive = small, poorly fitted or top-dose-only effect, or another doubt; inactive = no such curve, though single readings can be large; an effect the other way counts as inactive or inconclusive. Potency is read from the fitted curve at half-maximal effect.

SMILES	FLuc counter	NPC1 prom act	SMN2 splice enh	KinaseGlo FLuc	Rab9 prom act	ELG1 genotoxic
COC(=O)C1=C(C(=O)OC)[C@@H]2N(C)c3ccc(OC)cc3[C@@]23C[C@@H](C(=O)OC)N(C(C)=O)C3=N1	.	.	9.7%[9.22 µM]	-8.6%[7.66 µM]	.	.
COc1cccc(Cn2c(NCc3ccc(C)cc3)nc3c2c(=O)n(C)c(=O)n3C)c1	0.7%	.	6.5%	.	.	.
Cc1ccc([N+](=O)[O-])cc1NC(=O)CCc1ccccc1	-2.7%	-6.0%	-4.3%	-0.5%	-0.3%	0.3%
O=C1CC(SCCO)C(=O)N1c1ccc(Oc2ccccc2)cc1 (stereo not given)	21.3µM*	22.7%	9.0%	2.0%	21.1%	4.6%
Cc1ccnc(NC(=O)c2ccc(OCC3CCCO3)cc2)c1 (stereo not given)	0.953µM*	0.282µM*	.	.	0.126µM*	?
COc1ccc(NC(=O)COC(=O)c2c3c(nc4ccccc24)CCCC3)cc1Cl	10.7µM*	0.8%	-15.1%	-4.3%	-11.8%	-15.6%
CN1C(=O)CSc2ccc(NC(=O)Nc3ccccn3)cc21	3.01µM*	?	?	-6.0%	2.82µM*	3.9%
c1ccc(CSc2nnc(Cc3ccccc3)o2)cc1	23.9µM*	18.9%	?	-2.0%	?	?
O=C(NCCc1ccccn1)c1ccc(OC(F)F)cc1	10.7µM*	1.41µM*	11.2µM*	-3.2%	0.794µM*	?
CC(=O)c1cc(C(=O)Nc2ccc(C(=O)O)cc2)oc1C	-2.8%	-1.3%	0.0%	-2.8%	4.4%	2.1%
CN(C)C(=O)c1ccc(-c2ccc3ncnc(NC4CCNCC4)c3c2)cc1	.	.	4.3%	-0.7%	.	.
Cn1c(COc2ccccc2)nc2ccccc21	15.1µM*	3.98µM*	.	.	?	?
CC(=O)Nc1ccc(-c2cn3c(n2)SCC3)cc1	?	?	.	.	2.82µM*	?
Cc1cc2c(n1-c1ccc(C(=O)NCc3ccccc3Cl)cc1)CCCC2	5.6%	.	.	.	.	.
Cc1ccc(/C=N/Nc2nc(C(C)(C)C)cs2)o1	13.5µM*	?	12.6µM*	-1.9%	?	?
Cc1cc(C(=O)Nc2nnc(-c3ccccc3)s2)no1	26.9µM*	26.1%	-3.4%	0.2%	?	20.4%
NC(=O)CCCCC(N)=O	.	.	16.3%	.	.	.
Cn1c(C(=O)O)c(CC(=O)Nc2ccc3c(c2)OCCO3)c2ccccc21	19µM*	-0.6%	-35.0%	2.9%	4.6%	?
O=C(COC(=O)CCCSc1nc2ccccc2[nH]1)Nc1ccc(Cl)cc1	19µM*	-5.0%	8.9%	0.2%	-6.0%	2.0%
Cc1cc(NC(=O)CSc2ccc(-c3ccc4c(c3)OCO4)nn2)no1	12µM*	21.0%	14.5%	-7.9%	23.5%	?
COc1ccccc1C(=O)Nc1nnc(S(=O)(=O)N(C)c2ccc(Cl)cc2)s1	-6.7%	.	.	.	.	.
Cc1[nH]c2ccccc2c1/C=C/c1cc[n+](C)cc1	2.2%	-36.0%	-25.7%	-2.7%	-43.3%	-22.0%
Cc1cccc(Nc2nc3c(s2)CCCC3)c1	4.78µM*	?	28.2%[1.84 µM]	-4.6%	3.55µM*	?
COc1ccc(Cl)cc1NC(=O)c1nn(-c2ccc(C)cc2)c(=O)n(C)c1=O	-2.3%	.	.	.	.	.
Cc1ccccc1OCC(=O)O/N=C(\N)Cc1cccs1	12µM*	13.1%	-23.5%	0.1%	1.2%	-1.8%
SMILES	FLuc counter	NPC1 prom act	SMN2 splice enh	KinaseGlo FLuc	Rab9 prom act	ELG1 genotoxic
Cc1ccc(C)c(CSc2nc3ccncc3n2CC(=O)Nc2ccc(N(C)C)cc2)c1	?	.	-29.3%	.	.	.
COc1ccc(/C=N/Nc2cc(C)nc3ccccc23)cc1	?	13.0%	.	.	-1.8%	?
Cc1ccccc1OCc1ccc(-c2nc(C#N)c(NCCCN(C)C)o2)o1	1.5%	.	.	.	.	.
c1cn2cc(CSC3CCCCC3)nc2s1	12µM*	3.16µM*	14.1µM*	-11.5%	3.98µM*	2.31µM*
CCCNC(=O)c1cccc(COc2ccccc2OC)c1	5.36µM*	1.41µM*	14.1µM*	-0.9%	3.55µM*	?
O=C(Nc1ccccc1C(=O)N/N=C/c1ccco1)c1ccc(Cl)cc1	2.13µM*	11.7%	0.6%	12.6µM*	1.8%	0.6%
Cc1ccc(Nc2c(-c3ccc(N4CCOCC4)cc3)nc3c(C)cccn23)cc1	-15.0%	.	5.7%	.	.	.
COc1ccc(S(=O)(=O)N(C)CC(=O)O)cc1C	.	.	.	-0.3%	.	.
Cc1nc2c(C)cccc2cc1C(=O)N/N=C/c1ccc(N(C)C)cc1	?	-0.1%	?	-4.7%	2.1%	0.0%
CCCc1ccc(C(=O)NNC(=O)c2ccc(Br)cc2)cc1	2.8%	-2.2%	-20.8%	0.1%	-0.5%	-1.2%
COc1cccc(CNC(=O)c2[nH]c3cc(C)ccc3c2Sc2ccccc2)c1	-1.7%	.	.	.	.	.
CCOc1ccccc1NC(=O)C1CCN(S(=O)(=O)Cc2ccccc2)CC1	-16.0%	.	.	.	.	.
O=C(Nc1nc2n(n1)C(c1ccc(F)cc1)C=C(c1ccc(Cl)cc1)N2)c1ccc([N+](=O)[O-])cc1 (stereo not given)	-1.0%	.	.	.	.	.
O=C(NNC(=S)Nc1ccccc1)c1ccc(O)cc1	?	3.55µM*	.	.	3.55µM*	?
Cc1nnc(SCC(=O)Nc2sccc2C(N)=O)s1	-4.8%	-1.1%	.	.	0.6%	-2.6%
CCc1nc2c(cnn2-c2ccc(Cl)cc2)c(=O)n1-c1ccc(OC)c(Cl)c1	1.8%	.	-1.8%	.	.	.
O=C(NCc1ccc2c(c1)OCO2)c1cc(-c2ccc(Cl)cc2Cl)on1	12µM*	2.0%	-4.3%	-1.1%	0.5%	-3.7%
CN(C)CCNC(=O)c1cc2c(s1)-c1ccccc1OC2	19µM*	17.0%	-11.1%	-0.7%	18.0%	23.1µM*
O=C(/C=C/Nc1ccc(Br)cc1F)c1ccccc1	0.107µM*	1.26µM*	-42.6%	10µM*	0.447µM*	?
O=C(CNC(=O)c1ccccc1)NCCCSc1ccccc1	.	.	.	.	.	2.1%
CC(=O)c1ccc(NC(=O)c2ncn(-c3ccccc3)n2)cc1	-16.7%	.	17.4%	.	.	.
CCN(CC)S(=O)(=O)c1nnc(NC(=O)COc2cccc(C)c2)s1	-11.2%	.	.	.	.	.
COc1ccc(-c2cc(C(F)(F)F)nc(SCC(=O)N3CCCCC3)n2)cc1OC	4.6%	.	1.9%	.	.	.
Cc1ccc(OCC(=O)N2CCCc3ccccc32)cc1	?	9.6%	1.8%	0.4%	13.4%	2.2%
